High-throughput results deposited in PubChem BioAssay by several laboratories.
In the library only some 5.7% were active in any assay of this set; here they are far more common.
rCAG RNA binder: molecules binding r(CAG) RNA repeats; r(CAG) RNA repeat, TO-PRO-1 dye displacement fluorescence; AID 651821; inhibition, % at 3 µM; 1.3% of 370,000 active;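 active means inhibition above the plate cutoff, the mean of all test compounds on that plate plus 3 SD, cut at about 35% in these data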;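 further: higher means more dye released from RNA so lower well fluorescence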
NR3A LBD binder: NR3A (human) ligand-binding domain modulation. AID 1259313. 2.5% of 340,000 active. NR3A LBD differential scanning fluorimetry, Tm shift; 0% = protein alone, 100% = glycine-bound protein. Tm shift relative to glycine control, % at 25 µM;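 active means melting temperature shift of at least 10% of the positive control shift, at one fixed dose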
FAS TE block: FAS thioesterase (human) inhibition. recombinant FAS-TE, OMFH fluorogenic substrate, fluorescence endpoint. P49327. 0.67% of 360,000 active. inhibition, % at 15 µM;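 active means compounds whose normalised, plate-corrected inhibition of enzyme fluorescence in the single-dose primary screen is 50% or more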
MPTP block: permeability transition pore inhibition. 1.4% of 360,000 active. AID 602449. inhibition, % at 10 µM. isolated mouse mitochondria, Ca2+ swelling absorbance, 30 min;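 active means inhibition of 50% or more, scaled per plate between neutral and stimulator controls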
Myeloid diff 2: myeloid differentiation induction | ER-HoxA9 myeloid progenitors, lysozyme-GFP differentiation, flow cytometry | calls only at 10 µM | 1% of 360,000 active;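 active means normalized GFP-positive differentiation at or above the plate's own cutoff, the solvent-only control mean plus 3 SD; inconclusive means no clear call, values can overlap the other calls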;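 further: cells exposed to compound for four days before flow analysis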
rCAG bind conf: r(CAG) RNA repeat binding, confirmation | 70% of 4,300 active | shares compounds with rCAG RNA binder | inhibition, % at 3 µM | AID 652065 | TO-PRO-1 dye displacement fluorescence;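 active means inhibition above a per-plate cutoff, the mean inhibition of sample wells plus 3 SD, cut at about 35% in these data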;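 further: loss of TO-PRO-1 fluorescence as compound displaces dye from 1x1 AA loop RNA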
dCAG dye counter: counter-screen for rCAG RNA binders: DNA CAG dye complex inhibitors. 94% of 4,300 active. d(CAG) DNA oligo TO-PRO-1 dye displacement, fluorescence. shares compounds with rCAG RNA binder. inhibition, % at 3 µM;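 active means inhibition above its plate's cutoff, the mean test-well inhibition plus 3 SD, cut at about 4.8% in these data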;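 further: hits displace the dye from DNA and so lower well fluorescence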
DNA CAG DR: disrupts DNA CAG TO-PRO-1 complex in dose response; shares compounds with rCAG RNA binder; DNA CAG/GTC duplex TO-PRO-1 dye displacement fluorescence; IC50, µM; 20% of 250 active; AID 686960; in the data active means IC50 below about 10 µM
Large screens that a line does not name were inactive (follow-up assays come after a bar, where shown).

O=C(/C=C/c1cc([N+](=O)[O-])ccc1OC(F)F)Nc1ccc(OC(F)F)cc1	none
O=C(NC1CC1)C1Nc2ccc(OC(F)(F)F)cc2C2C=CCC12 (configuration not stated)	rCAG RNA binder 43 | rCAG bind conf inactive | dCAG dye counter inactive
C[n+]1ccccc1/C=C/c1ccc(F)c(F)c1	none
COc1cc(/C=C2/SC(=NCc3ccccc3)N(Cc3ccccc3)C2=O)ccc1O	rCAG RNA binder 38.1, NR3A LBD binder 13.0 | rCAG bind conf 41.8 | dCAG dye counter 23.0
CC1(C(=O)NS(=O)(=O)Cc2ccccc2)CCN1C(=O)Cc1ccc(-c2ccccc2)cc1 (configuration not stated)	rCAG RNA binder 58 (no result: NR3A LBD binder) | rCAG bind conf 50 | dCAG dye counter 14
CC(C)(C)C(=O)OC12CCCN(C1)/C(=C/c1ccccc1)C2 (configuration not stated)	none (no result: NR3A LBD binder, FAS TE block, MPTP block, Myeloid diff 2)
Cc1ccc(C)c(S(=O)(=O)Nc2nc(C)c(C(=O)Nc3ccccc3)s2)c1	rCAG RNA binder 46.3 | rCAG bind conf 36.1 | dCAG dye counter 9.0
O=C1NN(c2ccccc2)C(=O)/C1=C/c1ccc(Sc2cccc3ccccc23)o1	rCAG RNA binder 48 | rCAG bind conf 92 | dCAG dye counter 68
O=C(O)CCn1cc(/C=C2\NC(=S)N(c3ccccc3)C2=O)c(-c2ccc(Br)cc2)n1	rCAG RNA binder 41 | rCAG bind conf 39 | dCAG dye counter 9.4
O=C(/C=C/c1ccccc1)Nc1cc(NC(=O)/C=C/c2ccccc2)cc(C(=O)O)c1	rCAG RNA binder 75 | rCAG bind conf 81 | dCAG dye counter 52
COc1ccc(-c2csc(NC(=O)c3ccccc3Br)c2C(=O)O)cc1	rCAG RNA binder 55 | rCAG bind conf 36 | dCAG dye counter 10
CCOc1ccc(Nc2nc(Cc3nnc(SCC(=O)O)o3)cs2)cc1	rCAG RNA binder 45.6 | rCAG bind conf inactive | dCAG dye counter 9.0
Cc1nn(CC(C)C(=O)N2CCN(S(=O)(=O)c3ccc(Cl)cc3)CC2)c(C)c1C (configuration not stated)	none (no result: Myeloid diff 2)
COc1ccc2[nH]c3c(c2c1)CCN[C@]31C(=O)N(Cc2cn(Cc3ccccc3)nn2)c2ccccc21	none (no result: NR3A LBD binder, FAS TE block, MPTP block, Myeloid diff 2)
CC1(c2nnnn2-c2ccc3c(c2)OCCO3)CCC(=O)N1C1CCN(Cc2ccccc2)CC1 (configuration not stated)	none (no result: NR3A LBD binder)
CSc1ccc(Cl)c(C(=O)OCC(=O)NCC(C)C)c1	none
Cc1ccc(F)c(S(=O)(=O)NC(=O)C2(C)CCN2C(=O)Cc2ccc(-c3ccccc3)cc2)c1 (configuration not stated)	rCAG RNA binder 60 (no result: NR3A LBD binder) | rCAG bind conf 55 | dCAG dye counter 18
Cc1noc(NS(=O)(=O)c2ccc(NC(=O)CC(C)C)cc2)c1C	none
CCOc1ccc2nc(NC(=O)c3ccco3)sc2c1	none
COc1ccc(C=Nn2c(-c3ccc(F)cc3)n[nH]c2=S)cc1OCc1ccccc1	rCAG RNA binder 34.6 (no result: NR3A LBD binder, FAS TE block, MPTP block, Myeloid diff 2) | rCAG bind conf 39.4 | dCAG dye counter 11.9
N#CC(CC(=O)OCc1ccccc1)NC(=O)OCc1ccccc1 (configuration not stated)	none (no result: NR3A LBD binder)
CC(C)c1cc(C(=O)O)c2ccccc2n1	rCAG RNA binder 40 | rCAG bind conf inactive | dCAG dye counter inactive
CCOC(=O)[C@@]12CCCC3=C1N(CCC3)C(=O)[C@H]2CC(=O)N1CCCC1	none (no result: NR3A LBD binder, FAS TE block, MPTP block, Myeloid diff 2)
CCOc1cc(C(c2c(C)[nH][nH]c2=O)c2c(C)[nH][nH]c2=O)ccc1OCc1ccc([N+](=O)[O-])cc1	rCAG RNA binder 39.3 | rCAG bind conf 42.0 | dCAG dye counter 13.6
CCCCNC(=O)N1CCC(c2nc3ccc(Cl)cc3[nH]2)CC1	none (no result: NR3A LBD binder, FAS TE block, MPTP block, Myeloid diff 2)
Cc1ccc(-n2c(SCC(=O)O)nc3c(sc(=S)n3-c3ccc(C)c(C)c3)c2=O)cc1	rCAG RNA binder 51.1 | rCAG bind conf 42.0 | dCAG dye counter 13.8
CCOc1cc(/C=C(/NC(C)=O)C(=O)O)cc(Cl)c1OCc1cccc(Br)c1	rCAG RNA binder 44 | rCAG bind conf inactive | dCAG dye counter 5.5
CC/C=C\[C@H](O)[C@H](O)C1=C(C)C(=O)[C@]2(O1)C(=O)N[C@@](OC)(C(=O)c1ccccc1)[C@@H]2O	none (no result: NR3A LBD binder, FAS TE block, MPTP block, Myeloid diff 2)
O=C(O)c1ccccc1C(=O)N1N=C2/C(=C/c3cccc([N+](=O)[O-])c3)CCCC2C1c1cccc([N+](=O)[O-])c1 (configuration not stated)	rCAG RNA binder 51.7 | rCAG bind conf 72.5 | dCAG dye counter 30.2
COC(=O)c1ccc(NC(=O)CC(=O)Nc2ccc(C(=O)OC)cc2)cc1	none
CCN(CC)c1nc(Nc2ccc(Cl)cc2)nc(OCC#N)n1	rCAG RNA binder 51 | rCAG bind conf inactive | dCAG dye counter inactive
CCCN(CCC)S(=O)(=O)c1ccc(C(=O)Nc2ccc(S(=O)(=O)Nc3nnc(CC)s3)cc2)cc1	rCAG RNA binder 80 | rCAG bind conf 84 | dCAG dye counter 54
O=C(/C=C/c1ccc(F)cc1)N1CCCN(C(=O)/C=C/c2ccc(F)cc2)CC1	none
COc1ccc(-c2nc3ccc(Br)cn3c2Cc2ccccc2C(F)(F)F)cc1OC	rCAG RNA binder 43.4 (no result: NR3A LBD binder) | rCAG bind conf inactive | dCAG dye counter 4.8
Cc1ccc(-c2csc(NC(=O)c3ccc(F)cc3)c2C(=O)O)cc1	rCAG RNA binder 63 | rCAG bind conf 39 | dCAG dye counter 8.8
Cc1csc2c(N3CCC(C(=O)O)CC3)ncnc12	none
COc1ccc(C(=O)Nc2nnc(S(=O)(=O)N(C)Cc3ccc(F)cc3)s2)cc1OC	none
COc1cc(C2C(C#N)=C(N)N(c3ccc(F)cc3)C3=C2S(=O)(=O)CC3)ccc1O (configuration not stated)	rCAG RNA binder 38.5, Myeloid diff 2 active | rCAG bind conf inactive | dCAG dye counter 9.0
CCOC(=O)c1sc(N2C(=O)C(O)=C(C(=O)c3ccc(C)o3)C2c2cccc([N+](=O)[O-])c2)nc1C (configuration not stated)	rCAG RNA binder 54.5 | rCAG bind conf 78.2 | dCAG dye counter 42.0
O=C(Nc1cc(S(=O)(=O)Nc2ccccc2F)ccc1Cl)c1ccc(F)cc1F	rCAG RNA binder 46.6 | rCAG bind conf 41.8 | dCAG dye counter 12.6
